Laboratory results taken from PubChem BioAssay (Tox21).
Records with an inconclusive call do not appear. A call without a number means that no potency is given here. Where a structure was tested more than once in an assay, its records may differ in their call. The source made the active and inactive calls. Calls follow the shape of the dose curve; as a rule, active = well fitted activation curve with a large enough effect in the repeat runs; inconclusive = weak or mixed curves; inactive = flat fitted curve, though single readings scatter.

Assay: A CellTox Green Cytotoxicity Assay to monitor cytotoxicity in HEK293 cells - 40 hour (AID 1224871); also: nearly all actives have a fitted effect of over 45% in size
Conditions: CellTox Green fluorescence; series mostly up to 76.8 µM; cytotoxicity increase: at the top concentration
Description: National Center for Advancing Translational Sciences [NCATS]
NIH Chemical Genomics Center [NCGC]
U.S. Environmental Protection Agency [EPA]
National Institutes of Environmental Health Sciences [NIEHS]
National Toxicology Program [NTP]
Cell-based models are critical for drug discovery. Determining the natural cytotoxic effects resulting from test compounds is an essential research activity. A CellTox Green Cytotoxicity Assay to monitor cytotoxicity in real time of continues cell culture during 40 hours of the compound treatment was used to screen Tox21 10K library compounds in Hek293 cells. CellTox Green Cytotoxicity Assay is a nonlytic, homogeneous, biofluorescent method to measure cytotoxicity in cell culture after experimental manipulation. The assay system uses a proprietary asymmetric cyanine dye that is excluded from viable cells but preferentially stains the dead cell's DNA. […] Viable cells produce no appreciable increases in fluorescence. Therefore, the fluorescence signal produced by the binding interaction with dead cell DNA is proportional to cytotoxicity.
The mixture of Hek293 cell suspension and reagents were dispensed at 600cells/6 ul/well in 1536-well tissue culture treated black solid bottom plates using a Multidrop dispenser. After the assay plates were incubated at a 37 C/5% CO2 incubator for 5 hours, 23 nL of compounds dissolved in DMSO, positive and negative controls was transferred to the assay plate by a pintool work station. The plates were incubated at 37 C for 40 hours. The fluorescence intensity were measured at 0h, 8h, 16h, 24h, 32h and 40h time points using ViewLux plate reader during compound treatment.
Potency is read from the fitted curve at half-maximal effect.

Structure (SMILES) | Potency | cytotoxicity increase
CC(=O)CCc1ccccc1 | inactive | 
CC1Cc2ccccc2N1NC(=O)c1ccc(Cl)c(S(N)(=O)=O)c1 (stereo not given) | inactive | 
C=C(C#N)C(=O)OCC | inactive | 
CC(C)(C)C(=O)C1C(=O)c2ccccc2C1=O | inactive | 
Clc1ccc(Cl)c(Cl)c1Cl | inactive | 
CCCCC(CC)COC(=O)/C=C\C(=O)OCC(CC)CCCC (stereo not given) | inactive | 
C=C1CC[C@H](O)CC1=C/C=C1\CCC[C@]2(C)[C@@H]([C@H](C)/C=C/[C@H](C)C(C)C)CC[C@@H]12 |  | 29.3% (inactive)
CC(C)(CO)COC(=O)C(C)(C)CO | inactive | 
CC(=O)[C@@]1(O)CC[C@H]2[C@@H]3CCC4=CC(=O)CC[C@]4(C)[C@H]3CC[C@@]21C | inactive | 
O=[N+]([O-])c1cc(N(CCO)CCO)ccc1NCCO | inactive | 
C=C(C)C(=O)OCCC[Si](OC)(OC)OC |  | 5.01% (inactive)
Cc1cc(=O)[nH]c(C(C)C)n1 | inactive | 
CCCCOCCO | inactive | 
CC(C)(C)C1CCC(O)CC1 (stereo not given) | inactive | 
Cc1cc(Cc2ccc(N)c(C)c2)ccc1N | inactive | 
Cc1ccc(C(=O)O)o1 | inactive | 
COC(=O)Nc1nc2ccc(Sc3ccccc3)cc2[nH]1 | 21.3 µM (active) | 
CC(C)Cc1ccccc1 | inactive | 
CC#C[C@]1(O)CC[C@H]2[C@@H]3CCC4=CC(=O)CCC4=C3[C@@H](c3ccc(N(C)C)cc3)C[C@@]21C | inactive | 
C=C(C)C(=O)OCCCCCC | inactive | 

Structure (SMILES) | Potency | cytotoxicity increase
O=S(=O)(O)c1cc(S(=O)(=O)O)c2c(N=Nc3ccccc3)c(O)ccc2c1 | inactive | 
CC(=O)Nc1ccc(C(=O)O)cc1 | inactive | 
CS(=O)(=O)Nc1ccc([N+](=O)[O-])cc1Oc1ccccc1 | inactive | 
CC(C)(N=C=O)c1cccc(C(C)(C)N=C=O)c1 | inactive | 
Cn1c([N+](=O)[O-])cnc1COC(N)=O |  | -12.7% (inactive)
NCCc1ccc(O)c(O)c1 | inactive | 
C[C@@H]1O[C@@H](OC[C@H]2O[C@@H](Oc3c(-c4ccc(O)c(O)c4)oc4cc(O)cc(O)c4c3=O)[C@H](O)[C@@H](O)[C@@H]2O)[C@H](O)[C@H](O)[C@H]1O | inactive | 
Cc1ccc(N)c(S(=O)(=O)O)c1 | inactive | 
OC[C@@H](O)[C@@H](O)[C@H](O)[C@@H](O)CO | inactive | 
O=[N+]([O-])c1cccc(Cl)c1 | inactive | 
CCCCCCCCCCCCOCC1CO1 (stereo not given) |  | -4.08% (inactive)
CC1CC(OC(=O)c2ccccc2O)CC(C)(C)C1 (stereo not given) | 48.5 µM (active) and inactive | 
O=C(Cl)c1c(Cl)c(Cl)c(C(=O)Cl)c(Cl)c1Cl | inactive | 
CCCCCCCCC | inactive | 
C/C=C(C)/C=C/C=C(C)C |  | 2.77% (inactive)
COC(=O)c1ccccc1O | inactive | 
O=c1c(-c2ccc(O)cc2)coc2cc(O)ccc12 | inactive | 
O=[N+]([O-])C(CO)(CO)CO | inactive | 
CC1=CC[C@H]2C[C@@H]1C2(C)C | inactive | 
Oc1ccc2ccccc2c1 | inactive | 
